Screening results as filed in PubChem BioAssay.
Menin MLL FP FL – menin-MLL binding inhibition, fluorescein peptide. Fluorescence polarization, fluorescein-MLL peptide displacement from menin. FP activity change, % at 61.4 µM. 290,000 tested, under 10 active. AID 1766; active = well fitted curve in the direction sought with a large enough effect in the polarisation, not every such curve was filed as active; inconclusive = small, poorly fitted or top-dose-only effect, or effect the other way, or a change in a side signal; inactive = no such curve, though single readings can be large or run the other way; the % refers to the polarisation; note: % of control where 0% means no effect
CXXC DNA block – blocks binding of human MLL CXXC domain to DNA; Q03164; MLL-CXXC / FITC-HOXA9 DNA fluorescence polarization; Potency, µM (titrated, usually from 115 µM), inactives show top-dose activity change, negative = inhibition, actives largely listed as inhibitors; 0.037% of 290,000 active; AID 2662; active = well fitted inhibition curve with a large enough effect in the polarisation, with a control signal flat, not every such curve was filed as active; inconclusive = small, poorly fitted or top-dose-only effect, or effect the other way, or a change in a side signal; inactive = no such curve, though single readings can be large or run the other way; the % refers to the polarisation; note: potency is the fitted concentration of half-maximal effect
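Purified MLL-CXXC (added from a 7 uM solution) was preincubated 5 min at ambient with pinned compounds in 50 mM Tris-HCl pH 7.5, 50 mM NaCl, 1 mM DTT, 0.05% BSA. Fluorescein-labeled HOX-A9 DNA (50 nM solution) followed, 30 min, then polarization read.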
Epigenetic reg – derepresses silenced GFP reporter in murine cells. murine LDR cells, GFP reporter derepression, 30 h. Potency, µM (top dose mostly 53.9 µM), inactives show at the highest dose GFP activation, actives largely listed as activators. 0.2% of 280,000 active. AID 1865; active = well fitted activation curve with a large enough effect; inconclusive = small, poorly fitted or top-dose-only effect; note: potency is the fitted concentration of half-maximal effect; % of control where 0% means no effect; nearly all actives have a fitted effect of over 60% in size
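Readout is the number of GFP-expressing murine LDR cells, counted by cytometry following washing. Cells were treated with compound for 30 h at 37 C; the stably integrated CMV-GFP locus is normally silent.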
PINK1 expr mod – changes PINK1 expression; PINK1 immunofluorescence, high-content cytometry, 24 h; 0.2% of 410,000 active; Potency, µM (doses to about 76.6 µM), for the others: at the highest dose activation (PINK1 increase), actives largely listed as activators; AID 624263; active = well fitted activation curve with a large enough effect; inconclusive = small, poorly fitted or top-dose-only effect; cell line not stated here; note: potency is the fitted concentration of half-maximal effect; % of control where 0% means no effect; nearly all actives have a fitted effect of over 65% in size
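Measures PINK1 amount and localization on or inside mitochondria by immunofluorescence. Stable cells get compounds at 5 concentrations for 24 hours before fixation and staining; CCCP controls included.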
ClpP mod – qHTS Assay for Activators of ClpP; 1.9% of 340,000 active; Potency, µM (top dose mostly 57.5 µM), for the others: top-dose activity change, negative = active; ATP-dependent Clp protease proteolytic subunit (Bacillus subtilis (strain 168)), P80244; AID 651965, 2013; purified B. subtilis ClpP, FRET peptide cleavage, 20 min; active = well fitted falling curve with a large enough effect; inconclusive = small, poorly fitted or top-dose-only effect; inactive = no such curve, though single readings can be large or run the other way; note: potency is the fitted concentration of half-maximal effect; the source files actives as falling curves though it sought activators and does not explain the sign; nearly all actives have a fitted effect of over 65% in size
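ClpP 10 microg/mL final, pH 8 Tris/KCl buffer with BSA, glycerol, Tween-20; compound pinned in; FRET-FV substrate; RT 20 min; Ex320/Em430; ΔFRET vs ADEP 5.8 microM, DMSO, no enzyme.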
Menin-MLL TR inh – menin-MLL binding inhibition, Texas Red mutant peptide. Menin + Texas Red MLL mutant peptide, fluorescence polarization. Potency, µM (top dose mostly 61.6 µM), for the others: top-dose FP activity change, negative = inhibition, actives largely listed as inhibitors. AID 1768. 0.23% of 270,000 active; active = well fitted inhibition curve with a large enough effect in the polarisation, with a control signal flat, not every such curve was filed as active; inconclusive = small, poorly fitted or top-dose-only effect, or effect the other way, or a change in a side signal; inactive = no such curve, though single readings can be large or run the other way; the % refers to the polarisation; note: potency is the fitted concentration of half-maximal effect; % of control where 0% means no effect
Target sequence (O00255 whole entry, looked up): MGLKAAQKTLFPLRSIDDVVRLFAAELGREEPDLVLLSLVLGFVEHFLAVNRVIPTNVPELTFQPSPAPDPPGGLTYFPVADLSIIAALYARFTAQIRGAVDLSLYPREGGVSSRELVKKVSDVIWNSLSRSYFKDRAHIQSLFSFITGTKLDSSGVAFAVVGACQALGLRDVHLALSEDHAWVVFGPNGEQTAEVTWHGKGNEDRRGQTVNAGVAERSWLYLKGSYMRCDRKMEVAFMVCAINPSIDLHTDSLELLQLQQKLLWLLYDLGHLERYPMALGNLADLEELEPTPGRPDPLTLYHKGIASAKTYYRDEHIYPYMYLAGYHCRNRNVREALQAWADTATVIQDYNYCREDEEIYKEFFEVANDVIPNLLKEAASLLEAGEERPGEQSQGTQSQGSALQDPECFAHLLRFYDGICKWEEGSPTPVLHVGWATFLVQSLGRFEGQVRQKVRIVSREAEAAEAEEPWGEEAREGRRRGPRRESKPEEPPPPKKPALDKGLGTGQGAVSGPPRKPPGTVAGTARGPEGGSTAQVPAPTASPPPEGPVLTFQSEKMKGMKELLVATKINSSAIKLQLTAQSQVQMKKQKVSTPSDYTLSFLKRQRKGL
Numbers without * were called inactive; ? = inconclusive; nt = not tested or not shown; ! = not confirmed by another sample; [ ] = dose if it differs, or a comment. The list is not random: actives were taken first. Their share in the collection is about 1.9%.

SMILES	Menin MLL FP FL	CXXC DNA block	Epigenetic reg	PINK1 expr mod	ClpP mod	Menin-MLL TR inh
N#C/C(=C\c1ccc(-c2cccc(Cl)c2)o1)C(=O)Nc1cccc(C(F)(F)F)c1	nt	nt	11µM*	1%	-3%	nt
CCN(CC)c1ccc2cc(/C(N)=N/NC(=O)c3cccs3)c(=O)oc2c1	?	?	6.3µM*	nt	nt	nt
CCC1CN(CCNC(=O)c2ccnc(Cl)c2)Cc2cc(OC)ccc2O1 (configuration not stated)	nt	nt	nt	1%	nt	nt
CSc1c(C#N)c(N)c(C#N)c2c1COC(C)(C)C2	0	-3%	-2%	-6%[38.3 µM]	14µM*	4%
CCOc1cc(CO)cc(Br)c1OCC(=O)Nc1ccccc1C	-4	-4%	-1%	1%	1%	11%
O=C(Nc1sc2c(c1C(=O)NCc1ccco1)CCCC2)c1cc(=O)c2cc(Cl)ccc2o1	nt	nt	11%	40µM*	0%	nt
CS(=O)(=O)Nc1ccccc1C(=O)NCc1ccco1	5	0%	-2%	-1%	28µM*	7%
COc1ccccc1CC(=O)Nc1ccc(O)cc1C(=O)O	0	7%	-1%	-3%	18µM*	28%
C=CCOC(=O)COc1ccc2c(C)c(C)c(=O)oc2c1	0	-2%	0%	1%[38.3 µM]	13µM*	-15%
OCCCc1nc2n(n1)C(c1cccs1)C=C(c1ccc(Br)cc1)N2 (configuration not stated)	?	?	2%	nt	nt	26%
CC(C)c1cccc(C2=CC(=O)C[C@H](c3ccc4c(c3)OCO4)C2)c1	nt	nt	nt	1%	0%	nt
O=c1n(Cc2ccccc2)c2cc(Cl)cnc2n1Cc1ccccc1	1	-4%	-3%	1%	28µM*	-5%
Cc1oc(-c2cccc(NC(=O)C3CCCN(C)C3)c2)nc1CNC(=O)c1coc2c1C(=O)CCC2 (configuration not stated)	nt	nt	nt	1%	nt	nt
COc1ccccc1-c1ccc(C(=O)N(C)CC2COCCO2)c(N2CCN(c3ccccc3F)CC2)n1 (configuration not stated)	nt	nt	nt	0%	nt	nt
COc1ccccc1CN1CCC2(CC1)c1ccccc1[C@@H](NC(=O)c1ccco1)[C@@H]2OC	nt	nt	nt	-1%	nt	nt
COc1ccc(-c2ccnc3nc(-n4cccc4)nn23)cc1	7	9%	-4%	-2%[38.3 µM]	28µM*	-21%
COc1cccc2c1cc1c(=O)n(CC(=O)NC3CCCCC3)nc(C)n12	nt	7%	0%	2%	32µM*	nt
O=C(c1ccc(Cl)c(S(=O)(=O)N2CCOCC2)c1)N1CCOCC1	-1	-1%	nt	2%	32µM*	22%
COc1ccccc1-c1ccnc(-n2ncc(C(=O)N3CCN(C(C)C)CC3)c2-c2ccco2)n1	nt	nt	nt	1%	nt	nt
Cc1cc(OCc2cn3cccnc3n2)ccc1Cl	6	-8%	-3%	2%	16µM*	-13%
O=C(O)CCNC(=O)COc1ccc2c3c(c(=O)oc2c1)CCCC3	1	2%	nt	2%	4%	8%
CCOC(=O)c1[nH]c2ccc(OCC)cc2c1NC(=O)CN1CCN(c2ccccn2)CC1	3	-4%	1%	2%	18µM*	13%
CC(C)c1ccc2c(c1)CCC1C(C)(CN)CCCC21C (configuration not stated)	-10	15%	0%	-4%	nt	20µM*
O=C(Cc1ccccc1)Nc1nnc(-c2ccco2)o1	1	3%	-1%	0%	nt	4%
CC(C)(C)c1ccc(C(=O)C[n+]2ccc(Cl)c3ccc(Cl)cc32)cc1	nt	nt	nt	nt	-5%	nt
SMILES	Menin MLL FP FL	CXXC DNA block	Epigenetic reg	PINK1 expr mod	ClpP mod	Menin-MLL TR inh
CCN1C(=NCCOC)N[C@@H](CCc2ccccc2)[C@H](C(=O)OC)[C@H]1C	1	3%	nt	1%	-3%	-1%
Cc1ccccc1Oc1nc2ccccn2c(=O)c1/C=C(\C#N)c1nc2ccccc2[nH]1	nt	nt	11µM*	1%	-2%	nt
COc1ccccc1N1C(=O)C2CC=CC(C)C2C1=O (configuration not stated)	5	-1%	-2%	4%	3.2µM*	1%
Clc1ccc2nc(-c3ccncc3)cc(-c3ccccc3)c2c1	1	-12%	3%	5%	-2%	-25%
CC(=O)c1ccc(S(=O)(=O)N2CCn3cccc3C2c2ccc(F)c(F)c2)cc1 (configuration not stated)	nt	nt	2%	2%	-2%	nt
Cc1ccc(-n2nc(C)c3c(C(=O)NCCc4ccccc4)cc(C)nc32)cc1	nt	nt	-1%	0%	91%	nt
Cc1c(C(=O)N2CCCC2)sc2ncnc(NCCN(C)C)c12	nt	nt	nt	1%	nt	nt
CC(C)c1c(C(=O)NCc2ccccn2)cnn1-c1nccc(-c2ccccc2F)n1	nt	nt	nt	1%	nt	nt
O=C(NCCNC(=O)c1ccccc1O)c1ccccc1O	-2	0%	nt	4%	-2%	15%
CCc1ccc(Nc2n[n+](-c3ccccc3)c(-c3ccc(SC)cc3)s2)cc1	-3	?	nt	35µM*	-6%	-27%
CCOC(=O)c1cc(CC)sc1NC(=O)c1ccc2c(c1)OCCO2	0	6%	-1%	11%	25µM*	28%
CC(=O)N=C1SC2CS(=O)(=O)CC2N1c1c(Cl)cccc1Cl (configuration not stated)	0	5%	-6%	0%	32µM*	4%
CC(=O)N=c1c(C#N)cc2c(=O)n3cccc(C)c3nc2n1CC(C)C	nt	nt	0%	nt	nt	nt
O=C1CC2(CCN(C(=O)COc3ccccc3)CC2)Oc2ccccc21	nt	nt	nt	-3%	nt	nt
Cc1ccc(NC(=S)NCCC(c2ccccc2)c2ccccc2)c(C)c1	6	14%	-1%	4%	-3%	6%
O=[N+]([O-])c1ccc(/C=C/c2ccnc3ccccc23)c([N+](=O)[O-])c1	nt	nt	nt	-1%	1%	nt
Cc1c(Cl)cccc1-n1nc(C)c2c(C(=O)NCc3ccccc3)cc(C3CC3)nc21	nt	nt	-1%	1%	13µM*	nt
COc1ccc(-c2nc3cc(F)ccc3cc2CN(C(=O)c2ccc3c(c2)OCO3)C2CC2)cc1	nt	nt	nt	0%	nt	nt
CN1/C(=C/c2cccc[n+]2C)Sc2ccccc21	12	13%	nt	18µM*	1%	4%
COc1cccc(CN2CCC(n3cc(C(=O)NC4CCCC4)nn3)CC2)c1O	nt	nt	nt	0%	nt	nt
COCCC1CCCCN1Cc1nc(N2CCCC2)c2cc(OC)c(OC)cc2n1 (configuration not stated)	nt	nt	nt	2%	nt	nt
Fc1ccc(-c2cc(-c3cccs3)cc(-c3ccccc3)n2)cc1	2	-19%	0%	7%	28µM*	nt
CC(=O)c1ccc(-c2cc(F)cc3c2OC(CNC(=O)c2ccc[n+]([O-])c2)C3)s1 (configuration not stated)	nt	nt	nt	0%	nt	nt
